Assay results as given in PubChem BioAssay (NCATS).
Results filed as inconclusive are left out. Calls of active or inactive are those of the source. Calls come from the whole dose curve; as a rule, active = well fitted curve in the direction sought with a large enough effect; inconclusive = small, poorly fitted or top-dose-only effect, or another doubt; inactive = no such curve, though single readings can be large; an effect the other way counts as inactive or inconclusive.

Columns and labels:
HACAT = test: qHTS assay to identify novel small-molecules to repurpose for Merkel cell carcinoma treatment (AID 1296009); conditions: MCC and control cell lines, CellTiter-Glo viability, 72 h; at 44.8 µM (top of the series) unless noted; note: nearly all actives have a fitted effect of over 60% in size
Method in brief: (§1)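 qHTS format: cells treated with library compounds in DMSO across 8 (NPC) or 11 (MIPE) concentrations. Readout after 72 hr at 37 degree celsius was CellTiter-Glo luminescence.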

NIH3T3 = test: as above; conditions: MCC and control cell lines, CellTiter-Glo viability, 72 h; at 44.8 µM (top of the series) unless noted
Method in brief: as §1

C33A = test: Primary qHTS to identify gynecologic anti-cancer compounds using libraries of approved drugs and bioactive compounds (AID 1345084); conditions: Gynecologic cancer cell panel viability, ATPlite luminescence, 48 h; series mostly up to 57.5 µM; note: % is set by controls: 0 for no effect and ±100 for the full control effect; nearly all actives have a fitted effect of over 55% in size
Method in brief: (§2)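 Five-point cytotoxicity, 48 h drug exposure at 37 C, 5% CO2, on cells seeded 16 h beforehand. ATP content read by ATPlite luminescence.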

CAOV3 = test: as above; conditions: Gynecologic cancer cell panel viability, ATPlite luminescence, 48 h; series mostly up to 57.5 µM
Method in brief: as §2

CASKI = test: as above; conditions: Gynecologic cancer cell panel viability, ATPlite luminescence, 48 h; series mostly up to 57.5 µM
Method in brief: as §2

Es-2 = test: as above; conditions: Gynecologic cancer cell panel viability, ATPlite luminescence, 48 h; series mostly up to 57.5 µM
Method in brief: as §2

HeLa = test: as above; conditions: Gynecologic cancer cell panel viability, ATPlite luminescence, 48 h; series mostly up to 57.5 µM
Method in brief: as §2

Hek293T = test: as above; conditions: Gynecologic cancer cell panel viability, ATPlite luminescence, 48 h, control line for the selectivity index; series mostly up to 57.5 µM
Method in brief: as §2

JEG-3 = test: as above; conditions: Gynecologic cancer cell panel viability, ATPlite luminescence, 48 h; series mostly up to 57.5 µM
Method in brief: as §2

OV90 = test: as above; conditions: Gynecologic cancer cell panel viability, ATPlite luminescence, 48 h; series mostly up to 57.5 µM
Method in brief: as §2

PA-1 = test: as above; conditions: Gynecologic cancer cell panel viability, ATPlite luminescence, 48 h; series mostly up to 57.5 µM
Method in brief: as §2

SKOV3 = test: as above; conditions: Gynecologic cancer cell panel viability, ATPlite luminescence, 48 h; series mostly up to 57.5 µM
Method in brief: as §2

Tov-21-G = test: as above; conditions: Gynecologic cancer cell panel viability, ATPlite luminescence, 48 h; series mostly up to 57.5 µM
Method in brief: as §2

Tov112D = test: as above; conditions: Gynecologic cancer cell panel viability, ATPlite luminescence, 48 h; series mostly up to 57.5 µM
Method in brief: as §2

COc1ccc(/C=C/C(=O)O[C@@H]2[C@@H](O[C@@H]3O[C@H](CO)[C@@H](O)[C@H](O)[C@H]3O)[C@@H](O)[C@H](O[C@H]3C4C=CO[C@@H](O[C@@H]5O[C@H](CO)[C@@H](O)[C@H](O)[C@H]5O)C4[C@@]4(CO)O[C@@H]34)O[C@H]2C)cc1 (some centres undefined)
inactive: outcome (HACAT) inactive [at 9.27 µM] | outcome (NIH3T3) inactive [at 9.27 µM] | activity change, negative = cytotoxicity (C33A) -3.09% [at 11.6 µM] | activity change, negative = cytotoxicity (CAOV3) -4.58% [at 11.6 µM] | activity change, negative = cytotoxicity (CASKI) 6.26% [at 11.6 µM] | activity change, negative = cytotoxicity (Es-2) 3.1% [at 11.6 µM] | activity change, negative = cytotoxicity (HeLa) 5.69% [at 11.6 µM] | activity change, negative = cytotoxicity (Hek293T) 2.2% [at 11.6 µM] | activity change, negative = cytotoxicity (JEG-3) 7.02% [at 11.6 µM] | activity change, negative = cytotoxicity (OV90) 9.16% [at 11.6 µM] | activity change, negative = cytotoxicity (PA-1) -1.37% [at 11.6 µM] | activity change, negative = cytotoxicity (SKOV3) 1.14% [at 11.6 µM] | activity change, negative = cytotoxicity (Tov-21-G) 4.96% [at 11.6 µM] | activity change, negative = cytotoxicity (Tov112D) 0.569% [at 11.6 µM]

CC1CC(O)/C=C/C(O)/C=C\C(=O)O1 (centres undefined)
inactive: outcome (HACAT) inactive [at 92 µM] | outcome (NIH3T3) inactive [at 92 µM] | Potency (C33A) | Potency (CAOV3) | outcome (CASKI) | Potency (Es-2) | Potency (HeLa) | Potency (Hek293T) | Potency (JEG-3) | Potency (OV90) | Potency (PA-1) | Potency (SKOV3) | Potency (Tov-21-G) | Potency (Tov112D)

COc1ccc(S(=O)(=O)Nc2nc(-c3cccc([N+](=O)[O-])c3)cs2)cc1OC
inactive: outcome (HACAT) | outcome (NIH3T3) | Potency (C33A) | Potency (CAOV3) | outcome (CASKI) | Potency (Es-2) | Potency (HeLa) | Potency (Hek293T) | Potency (JEG-3) | Potency (OV90) | Potency (PA-1) | Potency (SKOV3) | Potency (Tov-21-G) | Potency (Tov112D)

CCCC1=CC2=C(CO1)C(=O)C(C)(O)C(OC(=O)c1c(C)cc(OC)cc1O)C2 (centres undefined)
inactive: outcome (HACAT) inactive [at 17.4 µM] | outcome (NIH3T3) inactive [at 17.4 µM] | Potency (C33A) | Potency (CAOV3) | outcome (CASKI) | Potency (Es-2) | Potency (HeLa) | Potency (Hek293T) | Potency (JEG-3) | Potency (OV90) | Potency (PA-1) | Potency (SKOV3) | Potency (Tov-21-G) | Potency (Tov112D)

COc1cccc(C)c1C(=O)O[C@@H]1C[C@H](O[C@H]2[C@H](O)C[C@H](O[C@@H]3CCC[C@H]4[C@H]3C=C[C@@H]3CCCC/C=C/[C@H]5C=C(C(=O)O)[C@@H](C)C[C@@]56OC(=O)C(=C6O)OC(=O)[C@@]34C)O[C@@H]2C)O[C@H](C)[C@H]1O
inactive: outcome (HACAT) inactive [at 9.27 µM] | outcome (NIH3T3) inactive [at 9.27 µM] | activity change, negative = cytotoxicity (C33A) 10.8% [at 11.6 µM] | activity change, negative = cytotoxicity (CAOV3) 3.73% [at 11.6 µM] | activity change, negative = cytotoxicity (CASKI) 10.4% [at 11.6 µM] | activity change, negative = cytotoxicity (Es-2) 4.28% [at 11.6 µM] | activity change, negative = cytotoxicity (HeLa) 1.33% [at 11.6 µM] | activity change, negative = cytotoxicity (Hek293T) 3.45% [at 11.6 µM] | activity change, negative = cytotoxicity (JEG-3) -0.859% [at 11.6 µM] | activity change, negative = cytotoxicity (OV90) 2.5% [at 11.6 µM] | activity change, negative = cytotoxicity (PA-1) 9.36% [at 11.6 µM] | activity change, negative = cytotoxicity (SKOV3) 18.8% [at 11.6 µM] | activity change, negative = cytotoxicity (Tov-21-G) 11.1% [at 11.6 µM] | activity change, negative = cytotoxicity (Tov112D) -1.83% [at 11.6 µM]

CC[C@H](NC(=O)c1c(O)c(-c2ccccc2)nc2ccccc12)c1ccccc1
inactive: outcome (HACAT) | outcome (NIH3T3) | Potency (C33A) | Potency (CAOV3) | outcome (CASKI) | Potency (Es-2) | Potency (HeLa) | Potency (Hek293T) | Potency (JEG-3) | Potency (OV90) | Potency (PA-1) | Potency (SKOV3) | Potency (Tov-21-G) | Potency (Tov112D)

Nc1ncnc2c1ncn2[C@H]1O[C@@H](C(=O)N2CCN(CC(=O)Nc3cccc4c3CNC4=O)CC2)[C@H](O)[C@@H]1O
inactive: outcome (HACAT) | outcome (NIH3T3) | Potency (C33A) | Potency (CAOV3) | outcome (CASKI) | Potency (Es-2) | Potency (HeLa) | Potency (Hek293T) | Potency (JEG-3) | Potency (OV90) | Potency (PA-1) | Potency (SKOV3) | Potency (Tov-21-G) | Potency (Tov112D)

O=C(O)c1cccc(C(=O)CCC2OC(n3cnc4c(=O)[nH]cnc43)C(O)C2O)c1 (centres undefined)
inactive: outcome (HACAT) inactive [at 17.4 µM] | outcome (NIH3T3) inactive [at 17.4 µM] | Potency (C33A) | Potency (CAOV3) | outcome (CASKI) | Potency (Es-2) | Potency (HeLa) | Potency (Hek293T) | Potency (JEG-3) | Potency (OV90) | Potency (PA-1) | Potency (SKOV3) | Potency (Tov-21-G) | Potency (Tov112D)

C=C1C(=O)O[C@@H]2C[C@]3(C)[C@@H](CCC(C)=O)[C@@H]3C[C@H]12
inactive: outcome (HACAT) | outcome (NIH3T3) | Potency (C33A) | Potency (CAOV3) | outcome (CASKI) | Potency (Es-2) | Potency (HeLa) | Potency (Hek293T) | Potency (JEG-3) | Potency (OV90) | Potency (PA-1) | Potency (SKOV3) | Potency (Tov-21-G) | Potency (Tov112D)

CC(=O)OC1C(O)C(C)(O)C(/C=C/C(=O)O)C2(C)CCCC(C)(C)C12 (centres undefined)
inactive: outcome (HACAT) | outcome (NIH3T3) | Potency (C33A) | Potency (CAOV3) | outcome (CASKI) | Potency (Es-2) | Potency (HeLa) | Potency (Hek293T) | Potency (JEG-3) | Potency (OV90) | Potency (PA-1) | Potency (SKOV3) | Potency (Tov-21-G) | Potency (Tov112D)

CC1(C)CC[C@]2(C(=O)O[C@@H]3O[C@H](CO)[C@@H](O)[C@H](O)[C@H]3O)CC[C@]3(C)C(=CCC4[C@@]5(C)CC[C@H](O[C@@H]6O[C@H](C(=O)O)[C@@H](O)[C@H](O)[C@H]6OC6OC(CO)C(O)C(O)C6O)C(C)(C)C5CC[C@]43C)[C@@H]2C1 (some centres undefined)
inactive: outcome (HACAT) inactive [at 9.27 µM] | outcome (NIH3T3) inactive [at 9.27 µM] | activity change, negative = cytotoxicity (C33A) 0.935% [at 11.6 µM] | activity change, negative = cytotoxicity (CAOV3) 8.5% [at 11.6 µM] | activity change, negative = cytotoxicity (CASKI) 2.93% [at 11.6 µM] | activity change, negative = cytotoxicity (Es-2) 5.59% [at 11.6 µM] | activity change, negative = cytotoxicity (HeLa) 8.29% [at 11.6 µM] | activity change, negative = cytotoxicity (Hek293T) 25.2% [at 11.6 µM] | activity change, negative = cytotoxicity (JEG-3) 4.48% [at 11.6 µM] | activity change, negative = cytotoxicity (OV90) 1.96% [at 11.6 µM] | activity change, negative = cytotoxicity (PA-1) 17.8% [at 11.6 µM] | activity change, negative = cytotoxicity (SKOV3) 14.1% [at 11.6 µM] | activity change, negative = cytotoxicity (Tov-21-G) 6.86% [at 11.6 µM] | activity change, negative = cytotoxicity (Tov112D) 7.56% [at 11.6 µM]
